± gives the standard deviation of the averaged measurements. Over roughly 25,000 sequences, “ln(normalized median fluorescence intensity)” has its median near 7.9; the highest 2% begin near 11. The full list was thinned out, with the highest values kept by preference.
Test system: PfAP2-I AP2 domain 3 (GST-tagged)
Assay: gcPBM binding intensity (ln(normalized median fluorescence intensity)); higher = stronger DNA binding
Outline: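 For binding intensity, the highest Masliner-normalised natural-log median intensity across replicate spots of either probe orientation was taken. Protein bound to the array was stained with Alexa488 anti-GST antibody and scanned at 488 nm. The protein, GST-tagged P. falciparum DNA-binding domains from E. coli at about 25 μg on average, had been applied for 1 h to an Agilent 4 × 180k array of primer-extended double-stranded 36-bp intergenic genomic probes and negative controls.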

Sequence | gcPBM binding intensity (ln)
TGAAAATATATAACGCGTACAAAAAGGAAATACAAT [XGTACX_site3534] | 8.38 ± 0.64
TTAAAAAAATATAATACACACCAAAAATATGCACAT [CACACA_site5209] | 9.6 ± 0.43
TATTCTTCAATTTAAAGTACAAAAATTACTATACTT [XGTACX_site6599] | 7.58 ± 0.28
TCAGATCCATAGAAGGTGCAAATAACAAAAATACAA [GTGCAC_site9610] | 11 ± 0.43
TAAATTATATTATGCACACTTAAAAATATATTTAAC [CACACA_site3512] | 10.4 ± 0.49
AAAAAAAAAATATATTGTACAATATTGTAGCTATAT [XGTACX_site7180] | 7.67 ± 0.49
TAGGTCCTCATTTTATGTACATAAAGAAATATGATT [XGTACX_site4138] | 7.86 ± 0.36
TATATATTAAAAATAGTGCAAAATAATATATATATA [GTGCAC_site9716] | 10.78 ± 0.021
TATAATATTTGGTGCACACAAATTAACAACTGTTTA [CACACA_site3742] | 11.1 ± 0.39
GTTATATTTAAAATAGTGCAATAAAAATAATAATAT | 11.4 ± 0.67
TATAAGAATGACAAGTGTACATATCAAATATATTAG [XGTACX_site7113] | 7.77 ± 0.38
ATCTATGATATATACACACACATGTATAAATAAATA [CACACA_site7012] | 7.75 ± 0.47
ATTTATGGAAAAAGAACACACAATCAAACAAAAATA [CACACA_site3707] | 8.01 ± 0.57
TAGGCGTTTAATAAAAGTACCCACACATATATTATT [XGTACX_site1932] | 7.68 ± 0.49
TGCAGTCTGGAGAAAAGTACATAGTATCTGGTAGCT [XGTACX_site2547] | 7.87 ± 0.66
ACAATGAAATATTCATGTACATATAAATAATAGTGT [XGTACX_site3762] | 7.93 ± 0.42
AATTTATTTTTAAAAAGTACATACTTAAGAAAACGA [XGTACX_site3660] | 8.12 ± 0.29
ATTTATATTAAAAGTGTGCACTTTTTTTTTTTTTTT | 9.77 ± 0.085
CATGACATATCCTGTAGTACAACGTATATATAAGAT [XGTACX_site2577] | 7.8 ± 0.61
ATCATCTTTATTCAAGTGCACTGAAAATTTTTTATA [GTGCAC_site9801] | 11.1 ± 0.32
TATATATGTATAAGAGTGCATATGCATATATGTATA [GTGCAC_site9692] | 9.85 ± 0.014
TATTAATTTAAATGGGTGCAAAACCTATATAAATAT | 10.6 ± 0.55

Sequence | gcPBM binding intensity (ln)
TTATTAAAAATGGTATGTACGCACATAATATATATA [XGTACX_site3230] | 8.56 ± 0.51
ACATAAATATAAACGTGTACATATATAAATATATAT [XGTACX_site7293] | 8.06 ± 0.26
TTAACTTTTTTATATGCACACATAAACAAGGATATA [CACACA_site8932] | 9.57 ± 0.3
AGGAAAATTTTATTTGCACACATTATTACGTCTAAA [CACACA_site2337] | 9.9 ± 0.4
ATAATTATATGGCTAGCACACAATAAATAATTATAT [CACACA_site3815] | 7.92 ± 0.42
TACGTCTTTTTTTTGGTGCATAATTTTTTTGTACAA | 11.2 ± 0.44
AATATGAAATATATTACACACATTTATATGTTGAAA [CACACA_site1427] | 7.59 ± 0.39
AATAAATAGATAAGCACACAAGCATATAGACATATA [CACACA_site222] | 7.72 ± 0.49
CGTTGGTATTAAAAGGTGCAATGAAATAATATATTA | 10.8 ± 0.63
CAAAAGGATATGCACACACACACACGGATATTTATA [CACACA_site7099] | 8.985 ± 0.064
TTATGTTCTTAATGCACACTTATAAGTATCTTATAA [CACACA_site1394] | 10.99 ± 0.028
AAGGCATGACTATCTGCACACATAAAAATAAGAAAT [CACACA_site8180] | 8.62 ± 0.39
ATGCACTCATTGTGCACACGCATATTACGAAAAGAA [CACACA_site2638] | 10.6 ± 0.18
ATATATATATATTTCGTGCACTGATAATATTATTTT | 11.2 ± 0.35
ATATATATTTTTAATTGTACAGAATTAAAAATATTG [XGTACX_site1967] | 7.64 ± 0.45
AAAAGAAAATATATGTGTACTAAAATATATATATAT [XGTACX_site3817] | 9.455 ± 0.021
ATTGCCATTGTTAATGCATGTAACAATTCAGCTCAT [TGCATGCA_site56] | 8 ± 0.83
TTTATATCATTACAAGTGCATATCATCATAAATTCT [GTGCAC_site9878] | 8.81 ± 0.3
TTTTTTCTTTTCAAGGTGCTTTATAAGAAAAAGGGA [GTGCAC_site9858] | 11.1 ± 0.89
TAATTTTCAATAATTTGTACATAATTTTTATAAATT [XGTACX_site8133] | 7.49 ± 0.3
TTATATTTTACAAATGCACACATAATTTTTTTTTTT [CACACA_site8890] | 9.04 ± 0.19
ATCTATATTATTTCTACACACATATCTATAATATGT [CACACA_site7561] | 7.85 ± 0.72

Sequence | gcPBM binding intensity (ln)
AAATATTATAAAAAGGTGCATTTTTATTATATGAGT | 10.5 ± 0.35
GTGAAATATGCAAACACACACGAGAAAAATGTATAT [CACACA_site7488] | 8.19 ± 0.91
ATATATTTATTTTGTGCACACAACGCAAACCTTTTA [CACACA_site3508] | 10.98 ± 0.092
GAGTGAAATATGCAAACACACACGAGAAAAATGTAT [CACACA_site3196] | 8.09 ± 0.85
TTTATTTATATAATTACACACATATATACGCAAATG [CACACA_site2794] | 7.78 ± 0.31
ATAAAATAAAACAACACACACGAATGTATAAATATA [CACACA_site4643] | 7.66 ± 0.66
AAAAACAAACTGTGCATGCACCAAAAAAAAAAAAAA | 10.4 ± 0.35
CATTATGTACAAAAAGTGCAATATATATTAACACTG | 11 ± 0.43
TTTTACAAAATAAAAATATAGAATACGGTAAATTAT [GTGCAC_negctrl_site40] | 7.87 ± 0.73
TATAATTTAAAATACACACACATATATATAATATAT [CACACA_site2000] | 7.71 ± 0.47
TTATAAAAAAAAAAAAAAAAAAAAACCAATATAATA [CACACA_negctrl_site968] | 7.3 ± 0.48
TATTATATTTGTATGTGTACTTATATGGTTGTAATA [XGTACX_site4548] | 7.87 ± 0.26
ATAATAATATTATTTTGTACATATGTGCTTATTTAT [XGTACX_site5540] | 8.375 ± 0.035
ACTTCATTTTTTTTATGTACACAGAAGATTTACAAA [XGTACX_site4021] | 8.44 ± 0.47
CCATTAAGACACATTGCACACGTGCACCCATAGAAA [CACACA_site4388] | 10.79 ± 0.021
TCTCCACCTCTCTTGGTGCGTTATACCCTCGAGGCT | 11.3 ± 0.54
AATATACATAACAAGGTGCAAAAAATATTGTTCATA [GTGCAC_site9499] | 10.4 ± 0.26
TATATATATATATGTATGCACTTTAATTTTATAAGG | 9.85 ± 0.26
AATTAGCTATTTAAAAATATATAAAATTTATATATA [CACACA_negctrl_site390] | 7.47 ± 0.2
AATTTAATATAATGCACACATAAAAAAAAATTCAAA [CACACA_site2062] | 11 ± 0.79
AAATTAAAATATAATACACACATAAAAAAAAAATCA [CACACA_site5918] | 7.68 ± 0.61
